Results reported in PMC12820563, “FoxP3 forms a head-to-head dimer in vivo and stabilizes its multimerization on adjacent microsatellites”.
The full ranking holds about 16,000 sequences; the median of “rpm ratio (pull-down/input)” is about 0.5, and the highest 2% start at about 5.5. The list comes from a sample in which the highest values are over-represented; it also holds similar and randomly drawn sequences.

Target: T1, MBP-FoxP3dN (Mus musculus, UniProt Q99JB6 188-423)
T1 sequence: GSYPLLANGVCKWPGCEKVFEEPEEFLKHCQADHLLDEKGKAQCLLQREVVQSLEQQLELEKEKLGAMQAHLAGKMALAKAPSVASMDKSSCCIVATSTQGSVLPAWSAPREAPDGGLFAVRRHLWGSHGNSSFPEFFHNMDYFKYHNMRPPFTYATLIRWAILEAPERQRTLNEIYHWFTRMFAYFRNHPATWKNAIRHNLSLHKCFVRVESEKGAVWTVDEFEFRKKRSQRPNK
Experiment: PD-seq (MBP pull-down with sequencing); 20 mM Tris-HCl pH 7.5, 100 mM NaCl, 1.5 mM MgCl2, 0.4 uM protein, 0.1 uM dsDNA library, 30 min, room temperature, amylose pull-down; high values mean tight binding
Conditions: protein: recombinant; tags: His6-MBP; chain copies: 2; dsDNA, one strand shown
Outline: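 A fragment of mouse FoxP3 or FoxP1 without its N-terminus, carrying a His6-MBP tag and produced in E. coli, was combined at 0.4 µM with a 0.1 µM degenerate double-stranded DNA library filled in with Klenow. The mixture sat for 30 min at room temperature in Tris pH 7.5 buffer containing NaCl and MgCl2. Protein–DNA complexes were captured on amylose resin, washed three times, and the DNA was freed with proteinase K, barcoded by PCR and sequenced on Illumina. Binding is expressed as reads-per-million enrichment of pull-down over input, with replicates pooled.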

Q: How did the binding signal turn out when “GATGATTGTTCTCCCAGCTGATGAATTACGTTGGTCGAGTAAACAAATTTTCCTAATCTTTCTGTTCAAGCGCCATCTAC” was run?
A: 1.3 RPM ratio (pull-down/input)

Q: Which binding signal does the source give for “GATGATTGTTCTCCCAGCTGATGAATTTATGAATTCGAGTAAACAAATTTTCCTAATCTTTCTGTTCAAGCGCCATCTAC” here?
A: 0.946 RPM ratio (pull-down/input)

Q: “GATGATTGTTCTCCCAGCTGATGAATTGTAGGCGTCGAGTAAACAAATTTTCCTAATCTTTCTGTTCAAGCGCCATCTAC” was tested. Which binding signal did it give?
A: 0.778 RPM ratio (pull-down/input)

Q: Which binding signal does the source give for “GATGATTGTTCTCCCAGCTGATGAATTGCTCTTGTCGAGTAAACAAATTTTCCTAATCTTTCTGTTCAAGCGCCATCTAC” here?
A: 0.594 RPM ratio (pull-down/input)

Q: With “GATGATTGTTCTCCCAGCTGATGAATTTTATTGATCGAGTAAACAAATTTTCCTAATCTTTCTGTTCAAGCGCCATCTAC” as the sequence, how does the binding signal read?
A: 5.5 RPM ratio (pull-down/input)

Q: With “GATGATTGTTCTCCCAGCTGATGAATTTTGCTTGTCGAGTAAACAAATTTTCCTAATCTTTCTGTTCAAGCGCCATCTAC” as the sequence, how does the binding signal read?
A: 5.89 RPM ratio (pull-down/input)

Q: With “GATGATTGTTCTCCCAGCTGATGAATTTTTTGCGTCGAGTAAACAAATTTTCCTAATCTTTCTGTTCAAGCGCCATCTAC” as the sequence, how does the binding signal read?
A: 0.525 RPM ratio (pull-down/input)

Q: For “GATGATTGTTCTCCCAGCTGATGAATTGATAGATTCGAGTAAACAAATTTTCCTAATCTTTCTGTTCAAGCGCCATCTAC”, which binding signal is on record?
A: 0.495 RPM ratio (pull-down/input)

Q: “GATGATTGTTCTCCCAGCTGATGAATTCCCACGTTCGAGTAAACAAATTTTCCTAATCTTTCTGTTCAAGCGCCATCTAC” was tested. Which binding signal did it give?
A: 0.282 RPM ratio (pull-down/input)

Q: How did the binding signal turn out when “GATGATTGTTCTCCCAGCTGATGAATTAGAATGTTCGAGTAAACAAATTTTCCTAATCTTTCTGTTCAAGCGCCATCTAC” was run?
A: 0.671 RPM ratio (pull-down/input)

Q: How did the binding signal turn out when “GATGATTGTTCTCCCAGCTGATGAATTGAAGTCTTCGAGTAAACAAATTTTCCTAATCTTTCTGTTCAAGCGCCATCTAC” was run?
A: 0.312 RPM ratio (pull-down/input)

Q: For “GATGATTGTTCTCCCAGCTGATGAATTTTGCGTATCGAGTAAACAAATTTTCCTAATCTTTCTGTTCAAGCGCCATCTAC”, which binding signal is on record?
A: 3.74 RPM ratio (pull-down/input)

Q: For “GATGATTGTTCTCCCAGCTGATGAATTTGCCGATTCGAGTAAACAAATTTTCCTAATCTTTCTGTTCAAGCGCCATCTAC”, which binding signal is on record?
A: 0.474 RPM ratio (pull-down/input)

Q: Which binding signal does the source give for “GATGATTGTTCTCCCAGCTGATGAATTCTCGGCATCGAGTAAACAAATTTTCCTAATCTTTCTGTTCAAGCGCCATCTAC” here?
A: 0.601 RPM ratio (pull-down/input)

Q: “GATGATTGTTCTCCCAGCTGATGAATTTAGCATCTCGAGTAAACAAATTTTCCTAATCTTTCTGTTCAAGCGCCATCTAC” was tested. Which binding signal did it give?
A: 6.55 RPM ratio (pull-down/input)

Q: With “GATGATTGTTCTCCCAGCTGATGAATTAACCGATTCGAGTAAACAAATTTTCCTAATCTTTCTGTTCAAGCGCCATCTAC” as the sequence, how does the binding signal read?
A: 0.251 RPM ratio (pull-down/input)

Q: With “GATGATTGTTCTCCCAGCTGATGAATTCGGCACATCGAGTAAACAAATTTTCCTAATCTTTCTGTTCAAGCGCCATCTAC” as the sequence, how does the binding signal read?
A: 0.778 RPM ratio (pull-down/input)

Q: “GATGATTGTTCTCCCAGCTGATGAATTCCATTCGTCGAGTAAACAAATTTTCCTAATCTTTCTGTTCAAGCGCCATCTAC” was tested. Which binding signal did it give?
A: 0.494 RPM ratio (pull-down/input)

Q: “GATGATTGTTCTCCCAGCTGATGAATTTGATTTCTCGAGTAAACAAATTTTCCTAATCTTTCTGTTCAAGCGCCATCTAC” was tested. Which binding signal did it give?
A: 4.02 RPM ratio (pull-down/input)

Q: With “GATGATTGTTCTCCCAGCTGATGAATTACTCTGCTCGAGTAAACAAATTTTCCTAATCTTTCTGTTCAAGCGCCATCTAC” as the sequence, how does the binding signal read?
A: 0.3 RPM ratio (pull-down/input)

Q: Which binding signal does the source give for “GATGATTGTTCTCCCAGCTGATGAATTGTTGTGATCGAGTAAACAAATTTTCCTAATCTTTCTGTTCAAGCGCCATCTAC” here?
A: 6.31 RPM ratio (pull-down/input)

Q: For “GATGATTGTTCTCCCAGCTGATGAATTGGATGGCTCGAGTAAACAAATTTTCCTAATCTTTCTGTTCAAGCGCCATCTAC”, which binding signal is on record?
A: 0.46 RPM ratio (pull-down/input)

Q: For “GATGATTGTTCTCCCAGCTGATGAATTTGTGTAATCGAGTAAACAAATTTTCCTAATCTTTCTGTTCAAGCGCCATCTAC”, which binding signal is on record?
A: 4.48 RPM ratio (pull-down/input)

Q: With “GATGATTGTTCTCCCAGCTGATGAATTGAGGCCGTCGAGTAAACAAATTTTCCTAATCTTTCTGTTCAAGCGCCATCTAC” as the sequence, how does the binding signal read?
A: 0.905 RPM ratio (pull-down/input)

Q: “GATGATTGTTCTCCCAGCTGATGAATTGATCGACTCGAGTAAACAAATTTTCCTAATCTTTCTGTTCAAGCGCCATCTAC” was tested. Which binding signal did it give?
A: 0.33 RPM ratio (pull-down/input)

Q: Which binding signal does the source give for “GATGATTGTTCTCCCAGCTGATGAATTGAGCAGCTCGAGTAAACAAATTTTCCTAATCTTTCTGTTCAAGCGCCATCTAC” here?
A: 1.12 RPM ratio (pull-down/input)

Q: “GATGATTGTTCTCCCAGCTGATGAATTAGAGATCTCGAGTAAACAAATTTTCCTAATCTTTCTGTTCAAGCGCCATCTAC” was tested. Which binding signal did it give?
A: 0.32 RPM ratio (pull-down/input)

Q: Which binding signal does the source give for “GATGATTGTTCTCCCAGCTGATGAATTCTCATGTTCGAGTAAACAAATTTTCCTAATCTTTCTGTTCAAGCGCCATCTAC” here?
A: 0.416 RPM ratio (pull-down/input)

Q: Which binding signal does the source give for “GATGATTGTTCTCCCAGCTGATGAATTATACGAGTCGAGTAAACAAATTTTCCTAATCTTTCTGTTCAAGCGCCATCTAC” here?
A: 0.404 RPM ratio (pull-down/input)

Q: Which binding signal does the source give for “GATGATTGTTCTCCCAGCTGATGAATTGCGCCTGTCGAGTAAACAAATTTTCCTAATCTTTCTGTTCAAGCGCCATCTAC” here?
A: 6.14 RPM ratio (pull-down/input)

Q: With “GATGATTGTTCTCCCAGCTGATGAATTCAAGTTTTCGAGTAAACAAATTTTCCTAATCTTTCTGTTCAAGCGCCATCTAC” as the sequence, how does the binding signal read?
A: 0.454 RPM ratio (pull-down/input)

Q: For “GATGATTGTTCTCCCAGCTGATGAATTGTTTGCGTCGAGTAAACAAATTTTCCTAATCTTTCTGTTCAAGCGCCATCTAC”, which binding signal is on record?
A: 6.41 RPM ratio (pull-down/input)

Q: “GATGATTGTTCTCCCAGCTGATGAATTTGTTGTGTCGAGTAAACAAATTTTCCTAATCTTTCTGTTCAAGCGCCATCTAC” was tested. Which binding signal did it give?
A: 8.35 RPM ratio (pull-down/input)

Q: Which binding signal does the source give for “GATGATTGTTCTCCCAGCTGATGAATTGCTCAGATCGAGTAAACAAATTTTCCTAATCTTTCTGTTCAAGCGCCATCTAC” here?
A: 0.345 RPM ratio (pull-down/input)

Q: Which binding signal does the source give for “GATGATTGTTCTCCCAGCTGATGAATTGTATTCCTCGAGTAAACAAATTTTCCTAATCTTTCTGTTCAAGCGCCATCTAC” here?
A: 1.97 RPM ratio (pull-down/input)
